Our source for the Percent Effect values is ChEMBL document CHEMBL3988442, “University of Dundee, Small-Polar-MMV Screening Library” (2021).

The target in the test is T1, Aspartate--tRNA(Asp/Asn) ligase (Mycobacterium tuberculosis (strain ATCC 25618 / H37Rv)) (UniProt P9WFW3).
T1 sequence (whole entry): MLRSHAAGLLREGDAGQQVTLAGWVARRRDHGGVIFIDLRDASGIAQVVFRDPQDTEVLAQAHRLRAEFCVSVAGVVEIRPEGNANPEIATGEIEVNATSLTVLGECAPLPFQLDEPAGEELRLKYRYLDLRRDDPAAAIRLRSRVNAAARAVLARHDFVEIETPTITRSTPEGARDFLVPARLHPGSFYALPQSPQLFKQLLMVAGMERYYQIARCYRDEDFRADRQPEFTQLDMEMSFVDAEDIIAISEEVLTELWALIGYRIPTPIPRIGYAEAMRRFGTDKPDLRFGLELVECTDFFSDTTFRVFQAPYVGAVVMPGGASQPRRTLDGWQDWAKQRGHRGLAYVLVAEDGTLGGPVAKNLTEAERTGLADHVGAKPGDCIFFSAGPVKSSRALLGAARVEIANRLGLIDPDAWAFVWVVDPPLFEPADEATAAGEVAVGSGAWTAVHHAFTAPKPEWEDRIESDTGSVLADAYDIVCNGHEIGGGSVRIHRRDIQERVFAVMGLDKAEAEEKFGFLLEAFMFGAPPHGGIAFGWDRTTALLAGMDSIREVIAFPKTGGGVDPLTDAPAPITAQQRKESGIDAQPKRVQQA
The experiment in a line: Assay for Asp RNA synthetase-1 from Mycobacterium tuberculosis. It counts as functional. Also noted: scale not given: in the data most compounds retested in dose-response had high values. The settings on record: 30 µM.
With `COCC1c2nnn(CC3CC3)c2CCN1C(=O)Cc1cccs1` (stereo not given), the Percent Effect turned out to be 4.11%.
For the compound `Nc1cc(CCCNC(=O)NC2CC2)nn1-c1ccccc1`, the Percent Effect was -4.03%.
For `c1cc(OCc2ccc3c(c2)OCO3)ccc1CNC1CC1`, the Percent Effect is -1.47%.
As for `CC(C)n1ccnc1C1CCN(Cc2ccc(Cl)c(F)c2)CC1`, the Percent Effect was found to be 9.45%.
On to `Cc1ccc(N(CC(=O)c2ccc(Br)cc2)C2=NCCCCC2)cc1`, for which the Percent Effect came to 0.479%.
On to `Cc1cccc(CN2C[C@@H]3CN(C(=O)c4ccsc4)C[C@@H]3C2=O)c1`, for which the Percent Effect was 2.59%.
As to `Cc1noc(C)c1CN1CC[C@H]2OCC[C@@H](C(=O)N3CCCO3)[C@@H]2C1`, the Percent Effect was -1.14%.
In the case of `Cc1cccc(C2(C(=O)NCCCn3cccn3)CC2)c1`, the Percent Effect was -9.29%.
Under `Cn1cc(Cl)cc1C(=O)N1CCCN(Cc2cccs2)CC1` stands -5.24%.
Regarding `O=C(NCC(O)c1ccc(F)c(F)c1)c1cccnc1OCC(F)(F)F` (stereo not given), the Percent Effect was -1.66%.
With `O=C(c1ccc(C2CCCO2)s1)N1CCN(c2ccccc2F)CC1` (stereo not given), the Percent Effect worked out at 1.1%.
In the case of `COc1ncc(C2(O)CCN(Cc3ccccc3O)CC2)c(OC)n1`, the Percent Effect is -1.78%.
For the compound `Cc1ccc2c(ccn2CCC(=O)O)c1`, the Percent Effect was 0.776%.
As to `Cc1nccn1-c1cccc(C2CCCN2S(=O)(=O)N(C)C)n1` (stereo not given), the Percent Effect worked out at 1.37%.
Regarding `Cc1cc(N2CCC(c3nnc(CN(C)C)n3C3CC3)CC2)ccn1`, the Percent Effect came to 5.21%.
Take `O=C(NCc1nn(-c2ccccc2)c2c1CCC2)N1CCSCC1`: the Percent Effect is -2.32%.
`CCc1ncc(CNC2CC(=O)N(CCc3cccc(Cl)c3)C2)cn1` (stereo not given): the Percent Effect is -0.729%.
On to `CC(NC(=O)N1CCN(CCc2ccccc2)CC1)c1nncn1C` (stereo not given), for which the Percent Effect was -7.6%.
For `CS(=O)(=O)N1CC[C@]2(C[C@@H](OCC3CCC3)CO2)C1`, the Percent Effect was -2.3%.
As to `CCCOCC(=O)NC1CCc2nc(C)cn2C1` (stereo not given), the Percent Effect came to 1.62%.
